Test results reported in PubChem BioAssay (EPA / NIEHS).
Inconclusive results are not listed. A structure can be active in one record and inactive in another. The source made the active and inactive calls. The calls were made as follows, unless noted: active = hit-call score of the fitted dose curve at least 0.9, where 1 is the maximum; inconclusive = response in the unintended direction; inactive = score below 0.9.

How the values were obtained:
[1] = read-out: X-box binding protein 1 (XBP1), XBP1 (gene 7494); test: LTEA_HepaRG_XBP1: Life Technologies and Expression Analysis (LTEA) Assay for X-box binding protein 1 (XBP1) using HepaRG (AID 2283540; active = hit-call score of the fitted dose curve at least 0.9, where 1 is the maximum; inactive = score below 0.9); conditions: mRNA level, 48 h; actives raise or lower the signal
In short: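 Transcript levels of XBP1, measured by qRT-PCR and normalised to three housekeeping genes, were fitted bidirectionally relative to 0.5% DMSO controls. Human HepaRG cells received eight-point half-log dilutions from 100 uM for 48 h.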

[2] = LTEA_HepaRG_LDH_cytotoxicity: Cytotoxicity Assessment in the Life Technologies and Expression Analysis (LTEA) Assay (AID 2283563);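 as to AC50: LDH activity released into spent culture medium as a marker of cell death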
In short: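 Cells were thawed and plated for 48 h. Medium was then replaced with serum-free induction medium. Chemicals (8 half-log points, maximum 100 uM, 0.5% DMSO) were added in duplicate for 48 h, after which spent medium was assayed for LDH.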

[3] = TOX21_p53_BLA_p2_viability: Viability Assessment in the Tox21 HCT-116 p53 Agonism Beta-lactamase Assay, Phase 2 (AID 2283591);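 also: compound exposure lasted 16 h at 37 °C; actives lower the ATP signal meaning cytotoxicity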
In short: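 HCT-116 p53-bla cells (4000/well) rested 5 h at 37C, then received compounds in DMSO (217-fold dilution) for 16 h at 37C, 5% CO2. After the CCF4 read, CellTiter-Glo was added; ATP luminescence was read after 30 min at room temperature.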

[4] = target: Cellular tumor antigen p53 (Homo sapiens) (UniProt P04637); test: TOX21_p53_BLA_p2_ratio: Tox21 HCT-116 p53 Agonism Beta-lactamase Assay, Ratio, Phase 2 (AID 2283592)
In short: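 Plated HCT116 p53-bla cells (4000/well) received compound after 5 h, then 16 h at 37C/5% CO2. CCF4-AM added, 2 h RT. Ratio of 460 to 530 nm emission taken as the p53 reporter signal.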

[5] = TOX21_p53_BLA_p3_viability: Viability Assessment in the Tox21 HCT-116 p53 Agonism Beta-lactamase Assay, Phase 3 (AID 2283593);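 also: cells exposed to compound for 16 h before reading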
In short: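 HCT-116 cells (4000/well) rested 5 h at 37C, then got DMSO compounds by pin tool (217-fold dilution) for 16 h at 37C, 5% CO2. After the bla read, CellTiter-Glo was added and luminescence read at 30 min, room temperature.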

[6] = target: Cellular tumor antigen p53 (Homo sapiens) (UniProt P04637); test: TOX21_p53_BLA_p3_ratio: Tox21 HCT-116 p53 Agonism Beta-lactamase Assay, Ratio, Phase 3 (AID 2283596)
In short: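 Cells were seeded at 4000/well, rested 5 h at 37C, then dosed with DMSO compound solutions (217-fold dilution) for 16 h. CCF4-AM substrate was loaded for 2 h at room temperature, and the 460/530 nm emission ratio was fitted for gain of signal versus DMSO.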

[7] = TOX21_p53_BLA_p4_viability: Viability Assessment in the Tox21 HCT-116 p53 Agonism Beta-lactamase Assay, Phase 4 (AID 2283597);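 also: hits lower the luminescence signal meaning cytotoxicity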
In short: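 Readout: ATP luminescence (CellTiter-Glo), measured 30 min after reagent addition at RT. The reagent followed a 2 h CCF4-AM incubation, and the cells had been exposed to compound for 16 h at 37C.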

[8] = TOX21_p53_BLA_p5_viability: Viability Assessment in the Tox21 HCT-116 p53 Agonism Beta-lactamase Assay, Phase 5 (AID 2283600)
In short: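 Workflow: seed 4000 cells per well, wait 5 h, add compounds (DMSO, 217-fold dilution), incubate 16 h, load CCF4-AM 2 h, add CellTiter-Glo, read luminescence after 30 min.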

[9] = target: Cellular tumor antigen p53 (Homo sapiens) (UniProt P04637); test: TOX21_p53_BLA_p4_ratio: Tox21 HCT-116 p53 Agonism Beta-lactamase Assay, Ratio, Phase 4 (AID 2283601)
In short: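 HCT116 cells carrying an inducible beta-lactamase reporter were plated at 4000 cells/well, rested 5 h, then exposed to compounds in DMSO (217-fold dilution) for 16 h at 37C. CCF4-AM substrate was loaded 2 h at room temperature; 460/530 nm emission ratio scored gain-of-signal versus DMSO.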

[10] = Tanguay_ZF_120hpf_MORT_legacy: (Legacy) Oregon State University Tanguay Lab 120 Hour Post-fertilization zebrafish Assay for Mortality (AID 2283633)
In short: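 5D WT zebrafish, chorion removed 4 hpf; 1 embryo/well from 6 hpf; static exposure to 120 hpf, 28C, dark, sealed. Final DMSO 0.64%. Readout: binary mortality, brightfield, 24 + 120 hpf; DMSO as negative control.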

[11] = Tanguay_ZF_120hpf_SNOU_legacy: (Legacy) Oregon State University Tanguay Lab 120 Hour Post-fertilization zebrafish Assay for Snout Malformation (AID 2283637)
In short: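 Dechorionated zebrafish, individually housed from 6 hpf in covered, sealed wells at 28C with 0.64% DMSO vehicle, were examined at 120 hpf for snout malformation. Responses were binary and analysed positive-direction relative to DMSO.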

[12] = Tanguay_ZF_120hpf_JAW_legacy: (Legacy) Oregon State University Tanguay Lab 120 Hour Post-fertilization zebrafish Assay for Jaw Malformation (AID 2283638);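 as to AC50: active means more embryos with jaw malformation than DMSO controls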
In short: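 Steps: dechorionate 4 hpf embryos (pronase); plate 1/well at 6 hpf; add test chemical, 0.64% DMSO final; seal, cover, hold at 28C statically to 120 hpf; score jaw defect presence/absence microscopically. Dead embryos not scored.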

[13] = Tanguay_ZF_120hpf_OTIC_legacy: (Legacy) Oregon State University Tanguay Lab 120 Hour Post-fertilization zebrafish Assay for Otic Vesicle Malformation (AID 2283639)
In short: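 Statically exposed wild-type 5D zebrafish embryos, kept sealed and dark at 28C through 120 hours post fertilization, were examined by brightfield microscopy for otic vesicle defects. Responses were recorded as present or absent and analysed relative to DMSO.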

[14] = Tanguay_ZF_120hpf_BRAI_legacy: (Legacy) Oregon State University Tanguay Lab 120 Hour Post-fertilization zebrafish Assay for Brain Malformation (AID 2283641)
In short: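 Wild-type 5D larvae, static waterborne exposure to 120 hpf, 28C, 0.64% v/v DMSO. Brightfield scoring of brain defects, binary; dead embryos excluded. Positive ctrl 5uM trimethyltin chloride.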

[15] = Tanguay_ZF_120hpf_YSE_legacy: (Legacy) Oregon State University Tanguay Lab 120 Hour Post-fertilization zebrafish Assay for Yolk Sac Edema (AID 2283634);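 as to AC50: actives raise the incidence of yolk sac edema above the DMSO baseline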
In short: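 Dechorionate (pronase, 4 hpf) → place one 6 hpf embryo per well → static compound exposure, sealed and foil-covered, 28C, to 120 hpf → record yolk sac edema as present or absent. Final DMSO 0.64%.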

[16] = Tanguay_ZF_120hpf_AXIS_legacy: (Legacy) Oregon State University Tanguay Lab 120 Hour Post-fertilization zebrafish Assay for Body Axis Malformation (AID 2283635);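 as to AC50: potency for an increased fraction of larvae scored with body axis malformation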
In short: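 Chorion is removed with pronase at 4 hpf, then single 6 hpf embryos are dosed (final DMSO 0.64%) and held statically at 28C in sealed, foil-covered plates. At 120 hpf body axis malformation is recorded as present or absent.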

[17] = ATG_XTT_Cytotoxicity: Cytotoxicity Assessment in the Attagene TRANS-FACTORIAL HepG2 Assay (AID 2283584)
In short: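 Cells: human HepG2, transiently transfected with MRTU reporter constructs. Exposure 24 h. Readout: XTT, cell number. Baseline/neg ctrl DMSO; loss-of-signal scored.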

[18] = Tanguay_ZF_120hpf_PE_legacy: (Legacy) Oregon State University Tanguay Lab 120 Hour Post-fertilization zebrafish Assay for Pericardial Edema (AID 2283640)
In short: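 Embryos from wild-type 5D adults were staged, then dosed in 0.64% DMSO. They were kept sealed in the dark at 28C until 120 hpf. Pericardial edema was then recorded as present or absent.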

[19] = Tanguay_ZF_120hpf_EYE_legacy: (Legacy) Oregon State University Tanguay Lab 120 Hour Post-fertilization zebrafish Assay for Eye Malformation (AID 2283636);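 also: binary presence or absence of eye malformation scored by brightfield in 120 hpf larvae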
In short: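 Static waterborne exposure of dechorionated zebrafish embryos (strain Tropical 5D), 6 to 120 hpf, sealed plates at 28C, 0.64% DMSO vehicle. Eye malformation is scored as a binary endpoint, with gain of signal analysed relative to DMSO.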

[20] = target: Cellular tumor antigen p53 (Homo sapiens) (UniProt P04637); test: TOX21_p53_BLA_p5_ratio: Tox21 HCT-116 p53 Agonism Beta-lactamase Assay, Ratio, Phase 5 (AID 2283599)
In short: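 HCT-116 cells carrying a p53-inducible beta-lactamase reporter were seeded at 4000 cells/well and dosed after 5 h with compound in DMSO (217-fold dilution). After 16 h at 37C, CCF4-AM substrate was added for 2 h, and the 460/530 nm emission ratio was scored as gain-of-signal versus DMSO.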

Measured: AC50

Cellular tumor antigen p53 (Homo sapiens), sequence (P04637 whole entry, looked up): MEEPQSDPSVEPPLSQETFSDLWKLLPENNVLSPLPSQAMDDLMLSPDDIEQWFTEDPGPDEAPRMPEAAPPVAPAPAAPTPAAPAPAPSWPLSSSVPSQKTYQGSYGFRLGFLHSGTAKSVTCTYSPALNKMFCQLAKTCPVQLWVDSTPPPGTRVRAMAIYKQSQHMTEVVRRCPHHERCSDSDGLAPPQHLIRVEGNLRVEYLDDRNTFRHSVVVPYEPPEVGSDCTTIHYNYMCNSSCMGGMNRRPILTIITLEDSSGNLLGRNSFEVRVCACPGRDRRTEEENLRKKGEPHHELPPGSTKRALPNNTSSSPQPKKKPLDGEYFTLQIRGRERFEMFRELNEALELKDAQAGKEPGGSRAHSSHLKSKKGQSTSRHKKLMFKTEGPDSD

OC(c1ccc(Cl)cc1)(c1ccc(Cl)cc1)C(Cl)(Cl)Cl
active: [1] 82.1 µM | [2] 74.3 µM | [3] 77.9 µM | [5] 38.8 µM | [6] 49.6 µM | [7] 86.7 µM | [8] 71 µM
inactive: [4] | [9] | [10] | [11] | [12] | [13] | [14]

COc1ccc(-c2ccccc2)cc1NNC(=O)OC(C)C
not listed: [17] | [18] | [19] | [20]
inactive: all other assays above

CCCCC(O)(Cn1cncn1)c1ccc(Cl)cc1Cl (stereo not drawn)
active: [7] 82 µM | [9] 87 µM
not listed: [14] | [17] | [18] | [19] | [20]
inactive: all other assays above

CC1(C)C(C=C(Cl)Cl)C1C(=O)OC(C#N)c1cccc(Oc2ccccc2)c1 (stereo not drawn)
active: [15] 1.7 µM | [16] 1.23 µM | [11] 1.53 µM | [12] 1.66 µM
not listed: [18] | [19] | [20]
inactive: all other assays above

COC(=O)NS(=O)(=O)c1ccc(N)cc1
not listed: [7] | [8] | [13] | [17] | [19] | [20]
inactive: all other assays above

CCCCOCN(C(=O)CCl)c1c(CC)cccc1CC
active: [7] 67.9 µM | [9] 66 µM
not listed: [5] | [17] | [18] | [20]
inactive: all other assays above

O=C(Nc1ccccc1-c1ccc(Cl)cc1)c1cccnc1Cl
not listed: [17] | [19]
inactive: all other assays above

Cn1c(-c2ccccc2)cc(-c2ccccc2)[n+]1C
active: [2] 66.1 µM | [4] 24.2 µM
inactive: [1] | [3] | [4] | [5] | [6] | [7] | [8] | [9] | [10] | [15] | [16] | [19] | [11] | [12] | [13] | [14]
